# NADH coupling: blocks coupling enzymes of NAD/NADH assays | coupled PK/LDH NADH assays, four targets | IC50, µM (doses to about 10 µM), for the others: at the top dose inhibition | 65,000 compounds, 0.02% hits;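 active means single-dose screening hits from any of four coupled enzyme assays that gave an IC50 when retested across doses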;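 further: the DPM-DC format reads NADH fluorescence rather than 340 nm absorbance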
# Autofluor 339: intrinsic fluorescence of library compounds, ex339/em460 – biochemical, MLSMR library, data from DPM-DC assay, artefact control, profiling panel; compound autofluorescence, ex339/em460 nm, NADH buffer; active compounds read high; 1 = no-compound wells, NADH background; fluorescence fold increase at 10 µM; 65,000 compounds, 5.5% hits; AID 709;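 active means at 10 µM, mean starting fluorescence two-fold or more over control wells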;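 further: signal is the first read of a kinetic run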
# Spn PMK inh: blocks S. pneumoniae phosphomevalonate kinase | purified PMK, PK/LDH-coupled NADH absorbance 340 nm | inhibition, % at 10 µM | 65,000 compounds, 0.49% hits;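 active means top-ranked compounds by inhibition in the single 10 µM screen, taking a fixed number of the strongest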;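 further: 0% = full reaction with DMSO carrier and 100% = background rate without enzyme reaction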
# Spn MK inh: inhibitors of Streptococcus pneumoniae mevalonate kinase; purified MK, PK/LDH-coupled NADH absorbance 340 nm; inhibition, % at 10 µM; 65,000 compounds, 0.48% hits;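 active means ranked among the strongest by inhibition in the single 10 µM screen, a fixed top-ranked set picked for dose follow-up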
# Abs 340nm: compounds absorbing at 340 nm; compound absorbance at 340 nm, fold over control; fold change at 10 µM; 65,000 tested, under 10 active; AID 708;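 active means at 10 µM dose, initial 340 nm absorbance at least 2 fold that of control wells; inactive means change under 2 fold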;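 further: initial absorbance extrapolated from kinetic A340 decline of NADH oxidation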
# Spn DPM-DC inh: inhibitors of Streptococcus pneumoniae diphosphomevalonate decarboxylase | AID 556 | 65,000 compounds, 0.49% hits | calls only at 10 µM | purified DPM-DC, PK/LDH coupled NADH fluorescence;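 active means the 320 compounds with the highest percent inhibition in the single-dose primary screen, excluding strongly autofluorescent ones, cut at about 32% in these data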;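 further: kinetic rate of NADH fluorescence loss reporting ADP formed by the decarboxylase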
# * marks the source's active call; other numbers are inactive results; i = inactive; / = not tested or not shown; + = active, no number. An excerpt weighted towards active compounds, which were near 6.3% of everything screened.
SMILES,NADH coupling,Autofluor 339,Spn PMK inh,Spn MK inh,Abs 340nm,Spn DPM-DC inh
Cc1cccc(OCC(=O)Nc2ccc(N3CCCC3)cc2)c1C,4.0%,1.01,10.0,5.0,0.99,i
CCOC(=O)COc1ccc2nsnc2c1Cl,16.0%,2.92*,9.0,6.0,1.03,+
O=C(CN1CCN(c2ccccc2F)CC1)c1ccc2cc[nH]c2c1,2.0%,2.15*,2.0,1.0,1.08,/
CCOC(=O)c1c(NC(=O)c2cccs2)sc(C(=O)N2CCOCC2)c1C,10.0%,1.44,19.0,0.0,1.08,i
COc1cc(OC)cc(C(=O)N2CCN(C(=O)c3cccc(F)c3)CC2)c1,6.0%,1.08,8.0,9.0,1.02,i
O=C(NCCn1ccc2ccccc21)c1ccc2c(c1)OCO2,6.0%,2.13*,6.0,5.0,1.05,/
O=C(NC1CCCCC1)c1cnn2c(C(F)(F)F)cc(-c3ccco3)nc12,12.0%,2.55*,14.0,0.0,1.09,i
Cc1c(-c2ccccc2)sc(N)c1C(=O)N1CCOCC1,4.0%,1.23,11.0,0.0,1.01,i
CCOc1ccccc1OCC(=O)Nc1ccc(N2CCCCC2)cc1,16.0%,1.06,0.0,4.0,1.02,+
CCCn1c(-c2ccccc2)nc2c(=O)n(C)c(=O)[nH]c21,0.0%,2.19*,0.0,0.0,1.05,/
COCCN(CCOC)C(=O)c1cc2c(=O)n3ccccc3nc2s1,12.0%,4.94*,20.0,3.0,1.13,/
O=C1OC(Nc2ccc(F)cc2F)c2ccccc21 (stereo not given),6.0%,1.03,15.0,2.0,1.01,i
Cn1c(=N)c(S(=O)(=O)c2ccccc2)cc2c(=O)n3ccccc3nc21,4.0%,2.82*,13.0,3.0,1.02,/
CCOC(=O)Cc1cn2c(=O)cc(CSCC(=O)Nc3ccc(C)c(C)c3)nc2s1,3.0%,1.18,1.0,8.0,1.05,i
Cc1ccc(C(c2nnnn2CC2CCCO2)N2CCN(C(=O)c3ccco3)CC2)cc1 (stereo not given),15.0%,0.83,32.0*,0.0,0.97,i
N/C(CCN1CCOCC1)=N/O,36.0%,1.07,36.0,52.0*,1.08,i
Cc1ccc(C)c(S(=O)(=O)C(C#N)c2nc3ccccc3nc2N2CCOCC2)c1 (stereo not given),3.0%,1.24,0.0,7.0,1.05,i
Cc1nn(CCc2nn[nH]n2)c2nc(C(F)(F)F)cc(C(F)(F)F)c12,6.0%,4.96*,8.0,4.0,1.02,/
CC(C)Cc1cc(-c2ccco2)c(C#N)c(N)n1,9.0%,2.2*,10.0,7.0,1.11,/
O=C(Nc1ccc(F)cc1)N(CCCN1CCOCC1)Cc1cc2cc3c(cc2[nH]c1=O)OCCO3,13.0%,3.17*,17.0,8.0,1.09,/
Cc1cccc(N(CC(=O)NC2CCCCC2)C(=O)CCC(=O)Nc2cc(C)ccn2)c1,6.0%,1.08,6.0,12.0,1.03,i
CC1(C)Cc2c(C#N)c(NCCc3ccccc3)nc(-c3ccco3)c2CO1,0.0%,2.33*,0.0,0.0,1.09,/
CC(OC(=O)c1ccccc1NCc1ccco1)C(=O)Nc1ncc(Cl)cc1Cl (stereo not given),2.0%,2.23*,0.0,3.0,1.12,/
CSCCC(NC(=O)COc1ccccc1)C(=O)N1CCN(c2ccccc2F)CC1 (stereo not given),4.0%,1.06,8.0,3.0,0.98,i
CC(C(=O)NCc1ccc2c(c1)OCO2)N1c2cccc3cccc(c23)S1(=O)=O (stereo not given),8.0%,1.58,16.0,2.0,0.99,i
SMILES,NADH coupling,Autofluor 339,Spn PMK inh,Spn MK inh,Abs 340nm,Spn DPM-DC inh
O=C1CCCN1CCC1CCN(C2CC(=O)N(c3ccc(Cl)cc3)C2=O)CC1 (stereo not given),3.0%,1.09,0.0,8.0,1.04,i
Cc1ccc(S(=O)(=O)c2cc3c(=O)n4cccc(C)c4nc3n(Cc3ccco3)c2=N)cc1C,11.0%,2.28*,8.0,6.0,1,i
COc1ccccc1-c1cc(C(=O)Nc2cccnc2)no1,3.0%,1.06,8.0,1.0,1,i
COCCOC(=O)C1=C(C)NC2=C(C(=O)CC(C)(C)C2)C1c1cc2c(cc1Br)OCO2 (stereo not given),3.0%,1.66,0.0,4.0,1.02,i
COc1ccc(CCNC(=O)c2ccc3nc(-c4ccco4)c(-c4ccco4)nc3c2)cc1OC,19.0%,2.42*,15.0,27.0,1.02,i
O=C1c2cccnc2C(=O)N1Cc1ccc2c(c1)OCO2,6.0%,1.13,7.0,10.0,1.05,i
Cc1c(OCc2nn[nH]n2)ccc2c3c(c(=O)oc12)CCCC3,2.0%,3.8*,4.0,0.0,1.1,/
CCOC(=O)c1ccc(NC(=O)c2c(O)c3ccccc3n(C)c2=O)cc1,2.0%,1.1,0.0,7.0,1.06,i
CNC(=O)c1cc2cc(OC)ccc2oc1=N,4.0%,2.55*,0.0,0.0,1.08,i
CCCc1nc2oc3c(NCCN(C)C)ncnc3c2c2c1CCCC2,7.0%,1.43,13.0,4.0,1,i
Cc1ccc2cc(CN(CC(C)C)C(=O)C3CCCO3)c(=O)[nH]c2c1 (stereo not given),3.0%,1.24,3.0,3.0,1.03,i
CCc1c(C)nc(SCC(=O)CC(=O)OC(C)C)c(C#N)c1C,11.0%,2.16*,11.0,12.0,1,i
CS(=O)(=O)N1CCCC(C(=O)NCCc2ccc(Cl)cc2)C1 (stereo not given),14.0%,0.86,26.0*,0.0,0.96,i
COc1ccc(-n2c(NC(=O)c3ccco3)c(C#N)c3nc4ccccc4nc32)cc1,20.0%,3*,14.0,9.0,1.11,+
CCS(=O)(=O)N1CCN(C(C)CCc2ccccc2)CC1 (stereo not given),15.0%,1.06,2.0,42.0*,1.06,i
Cc1ccc(C2NC(=O)c3c(sc4c3CCN(C)C4)N2)s1 (stereo not given),16.0%,2.28*,14.0,13.0,1.03,i
CN(C)CCSc1nnc(-c2ccccc2)o1,18.0%,1.24,5.0,5.0,1.01,+
CCNc1nc(NC(C)(C)C)nc(N(C#N)CC)n1,8.0%,1.03,25.0*,0.0,0.98,i
O=C(NC1(C(F)(F)F)NC(=O)N(C2CCCC2)C1=O)C1CC1 (stereo not given),5.0%,1.04,3.0,9.0,1.02,i
Cc1ccc(S(=O)(=O)c2cc3c(=O)n4ccccc4nc3n(Cc3ccco3)c2=N)cc1C,1.0%,3.51*,0.0,2.0,1.01,/
COc1ccc(OCCN2CCN(C3CC(=O)N(CCC(C)C)C3=O)CC2)cc1 (stereo not given),10.0%,1.07,0.0,11.0,1.03,i
CC(=O)Cc1nsc(NC(=O)c2ccc(COc3ccccc3)o2)n1,8.0%,1.01,14.0,5.0,1.06,i
CCc1ccc(OCc2nnc(SCCN3CCOCC3)n2C)cc1,2.0%,1.07,3.0,3.0,1.05,i

# Source: PubChem
